TIM10 inh – inhibits growth of TIM10 yeast strain; inhibition, % at 10 µM; AID 463195; actives 1.4% (n = 330,000); S. cerevisiae TIM10 strain growth, BacTiter-Glo luminescence, 24 h;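 active = inhibition of 40% or more at the single tested concentration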;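 also: wild-type TIM10 isogenic control strain grown at permissive 25 °C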
PfHsp90 yeast 2 – reduces growth (ATP signal) of yeast expressing P. falciparum Hsp90; inhibition, % at 9.4 µM; actives 0.32% (n = 310,000); AID 504621; S. cerevisiae expressing PfHsp90, BacTiter-Glo ATP, 48 h; yeast lacking PDR1 and PDR3 efflux regulators;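 active = every replicate shows inhibition above about 80%, whatever the replicate mean, limit read from the data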;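 also: 0% = DMSO neutral controls and 100% = 20 µM radicicol positive controls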
Beta2AR agonist – agonists of human beta-2 adrenergic receptor inducing internalization; P07550; Am2.2-beta2AR cells, FAP receptor internalization, flow cytometry; response, % (no concentration beside the values); actives 0.43% (n = 340,000); AID 504454;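 active = response above a set limit, near 3 SD of response in nonfluorescent compounds, cut at about 42% in these data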
Target sequence (P07550 whole entry, looked up): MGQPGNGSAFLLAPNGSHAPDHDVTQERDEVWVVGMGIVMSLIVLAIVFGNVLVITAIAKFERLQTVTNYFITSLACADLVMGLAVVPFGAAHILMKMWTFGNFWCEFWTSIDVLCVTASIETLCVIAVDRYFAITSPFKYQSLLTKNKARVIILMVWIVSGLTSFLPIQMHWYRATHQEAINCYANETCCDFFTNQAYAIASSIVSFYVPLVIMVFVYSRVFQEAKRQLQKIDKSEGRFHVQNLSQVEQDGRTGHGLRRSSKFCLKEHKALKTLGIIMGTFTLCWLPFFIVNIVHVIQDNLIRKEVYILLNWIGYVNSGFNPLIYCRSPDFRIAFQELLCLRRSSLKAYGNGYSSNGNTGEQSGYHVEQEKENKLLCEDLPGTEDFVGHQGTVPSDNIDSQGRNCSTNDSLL
tim23-1 inh – tim23-1 yeast growth inhibition | actives 1.3% (n = 330,000) | inhibition, % at 20 µM | S. cerevisiae tim23-1 growth, BacTiter-Glo luminescence, 24 h | AID 463212;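 active = growth inhibition of the mutant yeast at or above 50%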;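 also: temperature-sensitive mutant grown at 25 °C; plate controls were DMSO-treated mutant yeast for no effect and medium wells lacking yeast for full effect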
tim10-1 inh – tim10-1 yeast growth inhibition. S. cerevisiae tim10-1 ts strain growth, BacTiter-Glo, 24 h. inhibition, % at 20 µM. actives 2.2% (n = 330,000). AID 463190;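 active = inhibition of at least 40%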;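 also: mutant grown at 25 °C; 0% = DMSO wells with yeast and 100% = wells holding no yeast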
tim10-1 confirm – tim10-1 yeast growth inhibition, confirmed | actives 56% (n = 7,400) | S. cerevisiae tim10-1 ts strain growth, BacTiter-Glo, 24 h | inhibition, % at 20 µM | shares compounds with tim10-1 inh;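 active = inhibition of yeast growth at or above a set limit in either of two repeat tests at 20 µM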;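 also: tim10-1 mutant grown at permissive 25 °C to find synthetic lethal compounds; 0% = DMSO yeast wells and 100% = medium wells without yeast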
tim10 confirm – TIM10 yeast growth inhibition, confirmed; shares compounds with TIM10 inh; S. cerevisiae tim10 strain growth, BacTiter-Glo luminescence, 24 h; inhibition, % at 10 µM; actives 63% (n = 4,600);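 active = inhibition of yeast growth at or above a set limit in either of two replicates at 10 µM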;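 also: this counterscreen used the strain with wild-type TIM10; 0% = yeast with DMSO and 100% = medium wells lacking yeast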
tim23-1 conf – confirmation of tim23-1 mutant yeast growth inhibitors | actives 83% (n = 4,400) | shares compounds with tim23-1 inh | inhibition, % at 20 µM | S. cerevisiae tim23-1 growth, BacTiter-Glo luminescence, 24 h;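 active = inhibition above about 39% in either of two replicate wells at 20 µM, limit read from the data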;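 also: temperature-sensitive tim23-1 mutant grown at 25 °C; 0% = DMSO wells with yeast and 100% = medium wells without yeast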
An asterisk follows results filed as active; i = inactive; . = no result shown. Most compounds without a hit are left out; they make up all but 3.8% or so of the library.

SMILES	TIM10 inh	PfHsp90 yeast 2	Beta2AR agonist	tim23-1 inh	tim10-1 inh	tim10-1 confirm	tim10 confirm	tim23-1 conf
CCOC(=O)c1nn(-c2ccc(C)cc2)c(=O)cc1OCC(=O)N1CCN(c2ccccc2)CC1	14	7	15	22	6	.	.	.
CC(C)(C)C(=O)O/N=C(\N)Cc1ccc(-c2csnn2)cc1	47*	-4	-12	51*	75*	82*	52*	30
Oc1c(Br)cc(Br)cc1/C=N/c1nc2c(s1)CCCC2	42*	74	32	76*	53*	28	30	91*
O=C1C2C3C=CC(C4CC34)C2C(=O)N1/N=C/c1ccc([N+](=O)[O-])o1 (stereo unspecified)	45*	-38	12	76*	67*	55*	46*	74*
COC(=O)c1ccccc1-c1ccc(C(c2c(C)[nH][nH]c2=O)c2c(C)[nH][nH]c2=O)o1	46*	42	0	54*	56*	36*	36*	48*
CCN(C[C@H]1N[C@@](Cc2ccccc2)(C(=O)OC)[C@H]2C(=O)N(Cc3ccccc3)C(=O)[C@@H]12)C(=O)Nc1ccc(C(F)(F)F)cc1	72*	4	5	70*	76*	81*	69*	75*
NC(=O)CSc1nnc(-c2ccccc2Br)n1-c1cccc(C(F)(F)F)c1	8	9	-7	15	9	.	.	.
CCCC[n+]1c2ccccc2cc2ccccc21	74*	-14	15	65*	71*	70*	69*	64*
Cc1ccc2c(c1)-n1c(nc3ccccc3c1=O)C(Cc1ccccc1)NC2=O (stereo unspecified)	6	.	.	18	17	.	.	.
c1ccc(-n2cnc3cc(NCc4cccs4)ccc32)cc1	52*	-4	-5	51*	46*	33*	46*	70*
Fc1cccc(CSc2ccc3nnc(-c4ccccn4)n3n2)c1	-15	.	3	-8	30	.	.	.
CC(C)N1C/C(=C/c2cccnc2)C(=O)/C(=C/c2cccnc2)C1	.	16	17	.	.	.	.	.
O=C(Nc1ccc(Cl)c(Cl)c1)c1csc(-c2ccccc2)n1	3	3	10	-2	10	.	.	.
OCC#CCSc1nnc(-c2ccc(Br)cc2)o1	35	5	-1	14	16	.	.	.
CNc1nc(N)c([N+](=O)[O-])c(Nc2cccc(Cl)c2)n1	62*	.	1	59*	55*	49*	66*	64*
CCC(CCNC(=O)c1ccccc1)(CCNC(=O)c1ccccc1)[N+](=O)[O-]	.	16	-12	.	.	.	.	.
CC(Cn1cncn1)C(=O)N1CCN(S(=O)(=O)c2ccccc2)CC1 (stereo unspecified)	-11	2	-7	13	13	.	.	.
CC(C)NC(=O)COc1ccc(S(=O)(=O)N(C)Cc2ccccc2)cc1	-5	-12	-1	10	11	.	.	.
COc1ccccc1C(NC(C)=O)c1cc(Cl)c2cccnc2c1O (stereo unspecified)	17	-19	-3	36	31	.	.	.
COc1ccccc1OCC(=O)N1CCN(S(=O)(=O)c2ccc(Cl)cc2)CC1	3	9	-2	23	16	.	.	.
Cc1nn(C)cc1S(=O)(=O)Nc1ccc(F)c(F)c1	-2	10	5	-4	-2	.	.	.
COc1ccccc1C(=O)N/C(=C\c1cn(S(=O)(=O)N(C)C)c2ccccc12)C(=O)N1CCCCC1	4	22	7	8	17	.	.	.
Cc1nnnn1/C(=C\c1ccccc1)C(=O)OCC(=O)Nc1ccc(Cl)cc1F	96*	-110	6	80*	44*	22	75*	40*
CC(C)CC(=O)NC(=S)NCCc1ccccc1	46*	-11	-4	35	47*	22	15	.
Cc1cc(N)n2ncc(-c3cccc(Br)c3)c2n1	51*	-11	-6	82*	46*	50*	52*	40*
SMILES	TIM10 inh	PfHsp90 yeast 2	Beta2AR agonist	tim23-1 inh	tim10-1 inh	tim10-1 confirm	tim10 confirm	tim23-1 conf
O=C(O)CSc1c(-c2ccccc2)c2cc(Cl)ccc2[nH]c1=O	0	-32	1	17	-8	.	.	.
O=C1COc2ccc(C(=O)COC(=O)c3ccc([N+](=O)[O-])cc3Cl)cc2N1	26	-16	8	2	17	.	.	.
NC(=S)N/N=C/c1ccc(-c2cc(Cl)ccc2Cl)o1	45*	-106	0	54*	44*	18	39*	62*
CC(=O)c1sc(NS(=O)(=O)c2ccc(C)cc2)nc1-c1ccccc1	-8	-18	5	12	12	.	.	.
N#C/C(=C/c1ccncc1)c1nc2ccccc2s1	70*	-80	-6	80*	60*	40*	67*	79*
COc1ccc(-n2cnc3cc(NCc4cccs4)ccc32)cc1	34	15	7	58*	40*	-1	.	41*
Cc1ccc(Cn2c(O)c(N=O)c3ccccc32)cc1	16	16	2	26	31	.	.	.
COc1ccc(Br)cc1/C=N/NC(=O)CNC(=O)C1COc2ccccc2O1 (stereo unspecified)	13	-1	1	15	28	.	.	.
O=c1oc2ccccc2nc1/C=C(O)/C=C/c1ccc(F)cc1	56*	38	4	64*	41*	59*	58*	-13
COc1ccc(/C=C2\SC(=O)N(CCCC(=O)Nc3cc(Cl)ccc3C(=O)O)C2=O)cc1	3	-26	2	17	6	.	.	.
COC(=O)c1ccccc1NC(=O)c1sc(N)nc1C	-13	0	0	-8	14	.	.	.
CC(C)(C)NC(=O)C(c1ccc(Cl)cc1)N(Cc1ccco1)C(=O)CCl (stereo unspecified)	37	17	4	51*	53*	38*	.	48*
CCN(C(=O)Cn1ccc(C(F)(F)F)n1)c1c(N)n(Cc2ccccc2)c(=O)[nH]c1=O	-2	-27	2	14	10	.	.	.
Cc1cccc(-c2noc(CNC(=O)c3ccc4c(c3)OCO4)n2)c1	6	18	-15	10	-41	.	.	.
COc1cc(/C=C2/CC/C(=C/c3ccc(O)c(OC)c3)C2=O)ccc1O	13	-5	-12	3	-13	.	.	.
COc1ccc(C(=O)O/N=C(\N)c2ccc(OC)c(OC)c2)cc1	49*	-1	-8	53*	73*	78*	40*	64*
Cc1c(Cl)cccc1N=Cc1ccc([N+](=O)[O-])s1	83*	112*	1	65*	67*	61*	65*	76*
COCCNC(=O)/C(C#N)=C/c1c(F)cccc1Cl	66*	-27	9	82*	63*	56*	63*	77*
